The supplement of paper PMC10849652
Targets with a hit are over-represented here; the source holds about 7,900 in all. About 0.6% of all pairs of compound and target were hits.

What was measured:
Assay in all cases: log2 fold change, soluble protein after heating vs DMSO (PISA); higher = thermal stabilisation; K562 cells, 10 uM, 30 min; active = over 0.2 and 3.5 SD of the protein, either way, in both replicates (recomputed)
[1] = compound: CS(=O)(=O)c1ccc(-c2cnc(N)c(C(=O)Nc3ccccc3)n2)cc1
Summary of the method: (§1)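 Values are thermal stability changes relative to control samples and are taken from duplicates. They are stated as log2 fold changes. Before quantification by TMTpro 16plex LC-MS/MS with equalised channel sums, K562 cells at 2×10^6 cells/mL were treated with 10 μM compound for 30 min, heated in aliquots for 3 min across 48°C-58°C, pooled, extracted in PBS with 0.5% NP-40 at 4°C, and centrifuged at 21,000xg for 90 min to give the soluble supernatant.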

[2] = compound: C[C@@H]1COCCN1C2=NC(=NC(=C2)C3(CC3)S(=O)(=O)C)C4=C5C=CNC5=CC=C4
Summary of the method: as §1

[3] = compound: C[C@H](C1=CC=C(C=C1)C(=O)NC2=C3C=CNC3=NC=C2)N
Summary of the method: as §1

duvelisib = compound: C[C@H](Nc1ncnc2nc[nH]c12)c1cc2cccc(Cl)c2c(=O)n1-c1ccccc1 [duvelisib]
Summary of the method: as §1

gandotinib = compound: Cc1cc(Nc2cc(CN3CCOCC3)c3nc(C)c(Cc4ccc(Cl)cc4F)n3n2)n[nH]1 [gandotinib]
Summary of the method: as §1

tozasertib = compound: Cc1cc(Nc2cc(N3CCN(C)CC3)nc(Sc3ccc(NC(=O)C4CC4)cc3)n2)n[nH]1 [tozasertib]
Summary of the method: as §1

[4] = compound: Cc1cc(SCc2sc(-c3ccc(C(F)(F)F)cc3)nc2C)ccc1OCC(=O)O
Summary of the method: as §1

ispinesib = compound: Cc1ccc(C(=O)N(CCCN)[C@@H](c2nc3cc(Cl)ccc3c(=O)n2Cc2ccccc2)C(C)C)cc1 [ispinesib]
Summary of the method: as §1

bafetinib = compound: Cc1ccc(NC(=O)c2ccc(CN3CC[C@H](N(C)C)C3)c(C(F)(F)F)c2)cc1Nc1nccc(-c2cncnc2)n1 [bafetinib]
Summary of the method: as §1

[5] = compound: Cc1cccc(CC(=O)N2CCc3c2ccc(-c2cn(C)c4ncnc(N)c24)c3F)n1
Summary of the method: as §1

nilotinib = compound: Cc1cn(-c2cc(NC(=O)c3ccc(C)c(Nc4nccc(-c5cccnc5)n4)c3)cc(C(F)(F)F)c2)cn1 [nilotinib]
Summary of the method: as §1

[6] = compound: Cc1nc(Nc2n[nH]c3c2CN(C(=O)N[C@H](CN(C)C)c2ccccc2)C3(C)C)c2sccc2n1
Summary of the method: as §1

dasatinib = compound: Cc1nc(Nc2ncc(C(=O)Nc3c(C)cccc3Cl)s2)cc(N2CCN(CCO)CC2)n1 [dasatinib]
Summary of the method: as §1

[7] = compound: Cc1ncc(-c2ccnc(Nc3ccc(S(C)(=O)=O)cc3)n2)n1C(C)C
Summary of the method: as §1

[8] = compound: Cn1cc(-c2ccc3c(c2)CCN3C(=O)Cc2cccc(C(F)(F)F)c2)c2c(N)ncnc21
Summary of the method: as §1

[9] = compound: Cn1cc(-c2ccc3nnc(C(F)(F)c4ccc5ncccc5c4)n3n2)cn1
Summary of the method: as §1

tipifarnib = compound: Cn1cncc1[C@@](N)(c1ccc(Cl)cc1)c1ccc2c(c1)c(-c1cccc(Cl)c1)cc(=O)n2C [tipifarnib]
Summary of the method: as §1

mubritinib = compound: FC(F)(F)c1ccc(/C=C/c2nc(COc3ccc(CCCCn4ccnn4)cc3)co2)cc1 [mubritinib]
Summary of the method: as §1

crizotinib = compound: C[C@@H](Oc1cc(-c2cnn(C3CCNCC3)c2)cnc1N)c1c(Cl)ccc(F)c1Cl [crizotinib]
Summary of the method: as §1

doramapimod = compound: Cc1ccc(-n2nc(C(C)(C)C)cc2NC(=O)Nc2ccc(OCCN3CCOCC3)c3ccccc23)cc1 [doramapimod]
Summary of the method: as §1

Measured: log2 fold change

IFNGR1 (UniProt P15260)
Chain of UniProt P15260 (P15260 whole entry, looked up): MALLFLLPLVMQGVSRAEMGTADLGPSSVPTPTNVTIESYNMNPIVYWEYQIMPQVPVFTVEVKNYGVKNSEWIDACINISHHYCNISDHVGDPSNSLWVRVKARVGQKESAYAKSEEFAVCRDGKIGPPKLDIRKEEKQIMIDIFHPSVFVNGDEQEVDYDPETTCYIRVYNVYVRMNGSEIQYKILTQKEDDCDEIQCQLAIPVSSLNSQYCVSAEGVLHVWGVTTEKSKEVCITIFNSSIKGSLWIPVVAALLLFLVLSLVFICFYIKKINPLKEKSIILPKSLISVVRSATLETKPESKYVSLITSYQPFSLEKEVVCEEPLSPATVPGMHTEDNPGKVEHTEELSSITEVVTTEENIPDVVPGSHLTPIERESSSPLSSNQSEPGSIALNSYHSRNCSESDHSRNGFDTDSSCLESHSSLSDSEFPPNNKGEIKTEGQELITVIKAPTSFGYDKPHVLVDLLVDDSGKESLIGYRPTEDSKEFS
inactive: [1] 0.135 | [2] -0.1 | [3] 0.068 | duvelisib -0.059 | gandotinib -0.053 | tozasertib -0.19 | [4] -0.162 | ispinesib -0.041 | bafetinib -0.262 | [5] -0.027 | nilotinib 0.075 | [6] -0.015 | dasatinib 0.154 | [7] -0.126 | [8] 0.123 | [9] -0.123 | tipifarnib 0.119 | mubritinib 0.299

FMR1 (UniProt Q06787)
inactive: [1] -0.067 | crizotinib 0.151 | [3] 0.199 | gandotinib 0.045 | doramapimod -0.065 | ispinesib -0.022 | [5] -0.146 | [8] -0.224 | [9] -0.028 | tipifarnib -0.129 | mubritinib -0.175

FYB1 isoform 3 (UniProt O15117)
Chain of UniProt O15117 (O15117 whole entry, looked up): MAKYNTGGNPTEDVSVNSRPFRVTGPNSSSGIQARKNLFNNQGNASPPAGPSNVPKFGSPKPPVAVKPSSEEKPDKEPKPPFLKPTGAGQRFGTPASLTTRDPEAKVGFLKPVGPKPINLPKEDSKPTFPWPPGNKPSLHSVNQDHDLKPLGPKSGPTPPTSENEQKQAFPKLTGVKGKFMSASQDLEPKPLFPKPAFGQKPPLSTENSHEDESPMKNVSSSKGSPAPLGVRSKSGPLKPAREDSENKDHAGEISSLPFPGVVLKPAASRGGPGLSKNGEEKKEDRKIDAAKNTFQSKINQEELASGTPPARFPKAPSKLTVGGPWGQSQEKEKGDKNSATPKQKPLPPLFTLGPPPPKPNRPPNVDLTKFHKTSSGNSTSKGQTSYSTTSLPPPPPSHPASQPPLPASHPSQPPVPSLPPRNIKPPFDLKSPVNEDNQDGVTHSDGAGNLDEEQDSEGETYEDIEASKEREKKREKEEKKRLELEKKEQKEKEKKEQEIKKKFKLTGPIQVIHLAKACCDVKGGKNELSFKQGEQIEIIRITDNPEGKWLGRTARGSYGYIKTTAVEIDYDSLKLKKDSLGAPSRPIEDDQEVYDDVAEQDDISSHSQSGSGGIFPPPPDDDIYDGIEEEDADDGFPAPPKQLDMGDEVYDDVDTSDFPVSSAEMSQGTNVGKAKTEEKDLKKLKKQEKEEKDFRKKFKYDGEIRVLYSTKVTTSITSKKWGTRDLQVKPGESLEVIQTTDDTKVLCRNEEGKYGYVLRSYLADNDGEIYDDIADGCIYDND
active: duvelisib -0.344
inactive: [1] -0.025 | crizotinib -0.11 | [2] 0.046 | gandotinib 0.057 | tozasertib 0.009 | [4] 0.067 | doramapimod 0.021 | ispinesib -0.083 | bafetinib -0.019 | [5] -0.071 | nilotinib -0.036 | [6] -0.026 | dasatinib -0.021 | [7] -0.077 | [9] -0.156 | tipifarnib -0.025 | mubritinib 0.085

GID4 (UniProt Q8IVV7)
Chain of UniProt Q8IVV7 (Q8IVV7 whole entry, looked up): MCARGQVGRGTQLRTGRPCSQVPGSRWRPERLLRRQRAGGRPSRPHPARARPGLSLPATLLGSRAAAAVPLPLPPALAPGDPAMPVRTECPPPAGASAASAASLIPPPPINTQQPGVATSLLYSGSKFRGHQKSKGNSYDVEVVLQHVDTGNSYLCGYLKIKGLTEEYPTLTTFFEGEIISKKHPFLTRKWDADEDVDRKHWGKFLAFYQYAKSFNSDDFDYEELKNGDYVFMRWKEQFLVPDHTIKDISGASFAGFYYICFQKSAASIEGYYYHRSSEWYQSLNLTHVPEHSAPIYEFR
inactive: [1] 0 | [2] 0.054 | [3] -0.006 | duvelisib 0.009 | gandotinib 0.034 | tozasertib 0.052 | [4] 0.032 | ispinesib 0.044 | bafetinib -0.059 | [5] -0.058 | nilotinib -0.051 | [6] 0.003 | dasatinib -0.086 | [7] 0.038 | [8] -0.042 | [9] -0.032 | tipifarnib 0.116 | mubritinib -0.029

GBE1 (UniProt Q04446)
Chain of UniProt Q04446 (Q04446 whole entry, looked up): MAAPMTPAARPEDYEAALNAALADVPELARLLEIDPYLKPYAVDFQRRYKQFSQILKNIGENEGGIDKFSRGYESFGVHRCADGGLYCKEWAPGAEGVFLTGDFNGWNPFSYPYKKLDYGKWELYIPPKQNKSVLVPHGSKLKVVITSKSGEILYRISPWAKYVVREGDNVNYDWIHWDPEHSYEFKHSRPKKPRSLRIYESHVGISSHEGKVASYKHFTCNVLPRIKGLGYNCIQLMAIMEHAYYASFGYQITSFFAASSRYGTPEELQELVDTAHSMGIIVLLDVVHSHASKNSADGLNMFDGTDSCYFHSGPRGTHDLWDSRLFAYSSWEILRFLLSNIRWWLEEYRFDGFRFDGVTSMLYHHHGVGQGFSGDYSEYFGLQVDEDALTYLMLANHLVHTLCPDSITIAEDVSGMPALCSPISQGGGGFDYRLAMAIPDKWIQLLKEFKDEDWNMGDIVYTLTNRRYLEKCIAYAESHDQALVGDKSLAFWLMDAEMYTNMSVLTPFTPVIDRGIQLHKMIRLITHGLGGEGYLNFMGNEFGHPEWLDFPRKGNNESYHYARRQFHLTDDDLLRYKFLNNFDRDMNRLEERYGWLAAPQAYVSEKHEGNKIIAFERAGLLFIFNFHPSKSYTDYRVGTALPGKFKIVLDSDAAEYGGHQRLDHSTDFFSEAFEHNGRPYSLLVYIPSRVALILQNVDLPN
active: crizotinib -0.565
inactive: [2] -0.054 | [3] 0.193 | duvelisib -0.026 | tozasertib -0.001 | [4] 0.094 | doramapimod -0.02 | ispinesib -0.286 | bafetinib 0.067 | dasatinib -0.275 | [8] -0.004 | [9] 0.059 | tipifarnib -0.608 | mubritinib 0.181

IFITM3 (UniProt Q01628)
Chain of UniProt Q01628 (Q01628 whole entry, looked up): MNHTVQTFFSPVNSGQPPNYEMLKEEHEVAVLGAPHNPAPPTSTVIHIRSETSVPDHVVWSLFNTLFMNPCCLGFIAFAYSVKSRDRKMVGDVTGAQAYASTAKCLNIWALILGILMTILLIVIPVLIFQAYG
inactive: [1] -0.038 | crizotinib -0.027 | [2] 0.069 | [3] -0.085 | duvelisib 0.22 | tozasertib -0.002 | [4] -0.094 | doramapimod 0.038 | ispinesib 0.07 | bafetinib -0.073 | nilotinib 0.07 | [6] -0.2 | dasatinib -0.076 | [7] -0.01 | [8] 0.049 | [9] -0.149 | tipifarnib 0.113 | mubritinib -0.157

IGF2 isoform 3 (UniProt P01344)
Chain of UniProt P01344 (P01344 whole entry, looked up): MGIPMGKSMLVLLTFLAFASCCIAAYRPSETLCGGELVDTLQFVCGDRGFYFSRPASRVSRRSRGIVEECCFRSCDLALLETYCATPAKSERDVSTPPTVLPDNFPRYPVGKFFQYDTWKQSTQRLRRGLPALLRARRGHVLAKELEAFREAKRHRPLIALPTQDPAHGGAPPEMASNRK
inactive: crizotinib -0.07 | duvelisib 0.175 | [4] 0.03 | doramapimod -0.13 | dasatinib 0.019

FUNDC1 (UniProt Q8IVP5)
Chain of UniProt Q8IVP5 (Q8IVP5 whole entry, looked up): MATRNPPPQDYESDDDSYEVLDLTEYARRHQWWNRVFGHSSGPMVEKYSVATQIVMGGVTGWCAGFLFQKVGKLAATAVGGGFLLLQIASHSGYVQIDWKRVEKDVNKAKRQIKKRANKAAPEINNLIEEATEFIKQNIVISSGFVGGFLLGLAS
inactive: [1] 0.046 | bafetinib -0.169 | tipifarnib 0 | mubritinib 0.066

GOLGA8R (UniProt I6L899)
Chain of UniProt I6L899 (I6L899 whole entry, looked up): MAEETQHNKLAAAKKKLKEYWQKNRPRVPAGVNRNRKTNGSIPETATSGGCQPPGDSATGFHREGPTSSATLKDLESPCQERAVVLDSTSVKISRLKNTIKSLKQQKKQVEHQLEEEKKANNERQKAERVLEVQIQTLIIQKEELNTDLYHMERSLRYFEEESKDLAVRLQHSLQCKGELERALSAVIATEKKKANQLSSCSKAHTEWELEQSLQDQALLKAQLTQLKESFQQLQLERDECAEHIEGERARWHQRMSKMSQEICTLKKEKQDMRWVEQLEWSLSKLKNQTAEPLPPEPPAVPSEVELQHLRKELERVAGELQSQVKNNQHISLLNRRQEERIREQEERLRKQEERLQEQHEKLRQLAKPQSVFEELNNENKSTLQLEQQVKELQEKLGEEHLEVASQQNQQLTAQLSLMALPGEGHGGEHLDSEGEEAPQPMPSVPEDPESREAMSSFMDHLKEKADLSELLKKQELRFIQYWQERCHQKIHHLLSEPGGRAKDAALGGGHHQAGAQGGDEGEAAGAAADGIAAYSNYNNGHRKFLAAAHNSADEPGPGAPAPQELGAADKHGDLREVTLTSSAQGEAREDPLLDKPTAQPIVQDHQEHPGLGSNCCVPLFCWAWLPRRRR
inactive: crizotinib -0.009 | [3] -0.059 | duvelisib 0.242 | gandotinib 0.324 | tozasertib -0.033 | [4] -0.067 | doramapimod 0.108 | ispinesib -0.038 | bafetinib -0.095 | [5] -0.021 | dasatinib -0.074 | [8] 0.189 | [9] 0.126 | tipifarnib 0.287

HBZ, A0A494C057
inactive: bafetinib -0.015 | nilotinib 0.171 | [6] -0.035 | [7] 0.127 | mubritinib -0.08

FCF1 (UniProt Q9Y324)
Chain of UniProt Q9Y324 (Q9Y324 whole entry, looked up): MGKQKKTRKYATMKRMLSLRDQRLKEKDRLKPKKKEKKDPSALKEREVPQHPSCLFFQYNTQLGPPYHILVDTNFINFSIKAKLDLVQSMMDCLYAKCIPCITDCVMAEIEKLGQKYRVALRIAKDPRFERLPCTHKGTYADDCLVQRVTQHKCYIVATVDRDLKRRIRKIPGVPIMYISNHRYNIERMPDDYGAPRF
inactive: [1] 0.06 | crizotinib -0.054 | [2] -0.225 | duvelisib -0.592 | gandotinib 0.155 | tozasertib 0.021 | [4] 0.103 | doramapimod 0.244 | ispinesib -0.095 | [5] 0.042 | dasatinib 0.139 | [9] -0.119 | tipifarnib 0.242 | mubritinib -0.129

GSE1 (UniProt Q14687)
Chain of UniProt Q14687 (Q14687 whole entry, looked up): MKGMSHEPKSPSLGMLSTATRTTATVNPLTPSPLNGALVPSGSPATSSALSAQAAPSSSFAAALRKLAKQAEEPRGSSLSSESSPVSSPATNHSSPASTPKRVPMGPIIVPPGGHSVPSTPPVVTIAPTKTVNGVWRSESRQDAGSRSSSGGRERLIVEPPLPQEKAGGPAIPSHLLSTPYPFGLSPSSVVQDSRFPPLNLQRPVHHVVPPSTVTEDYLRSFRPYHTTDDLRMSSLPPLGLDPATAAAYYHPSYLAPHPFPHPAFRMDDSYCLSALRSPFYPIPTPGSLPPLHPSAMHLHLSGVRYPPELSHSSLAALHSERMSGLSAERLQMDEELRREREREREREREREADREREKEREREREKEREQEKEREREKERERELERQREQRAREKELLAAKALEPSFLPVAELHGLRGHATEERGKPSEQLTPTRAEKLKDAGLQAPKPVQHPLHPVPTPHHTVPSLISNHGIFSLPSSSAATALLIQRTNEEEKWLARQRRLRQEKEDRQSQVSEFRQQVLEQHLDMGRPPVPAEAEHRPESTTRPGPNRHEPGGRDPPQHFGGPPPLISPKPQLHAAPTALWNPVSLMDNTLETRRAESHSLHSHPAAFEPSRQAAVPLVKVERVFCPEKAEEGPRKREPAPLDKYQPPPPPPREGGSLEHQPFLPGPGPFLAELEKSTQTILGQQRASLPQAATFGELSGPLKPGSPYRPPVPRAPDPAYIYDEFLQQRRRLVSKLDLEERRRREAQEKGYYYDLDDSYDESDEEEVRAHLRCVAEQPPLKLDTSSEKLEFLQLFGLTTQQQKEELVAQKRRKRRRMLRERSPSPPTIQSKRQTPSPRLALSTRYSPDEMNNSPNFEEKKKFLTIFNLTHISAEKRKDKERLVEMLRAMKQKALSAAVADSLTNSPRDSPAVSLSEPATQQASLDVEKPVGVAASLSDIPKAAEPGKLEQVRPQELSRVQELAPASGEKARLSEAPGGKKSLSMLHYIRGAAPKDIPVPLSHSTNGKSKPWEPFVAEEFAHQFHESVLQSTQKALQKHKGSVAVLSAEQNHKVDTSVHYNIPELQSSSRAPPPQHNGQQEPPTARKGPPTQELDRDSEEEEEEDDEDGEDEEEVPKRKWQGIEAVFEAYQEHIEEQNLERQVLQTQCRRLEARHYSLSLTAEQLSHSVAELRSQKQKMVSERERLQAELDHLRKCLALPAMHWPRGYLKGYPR
inactive: [3] 0.008 | duvelisib 0.033 | [4] -0.046 | ispinesib -0.066 | bafetinib 0.305 | nilotinib 0.034 | [6] 0.004 | dasatinib -0.453 | [7] -0.096 | [8] -0.009 | [9] 0.012
